The source of these data is paper PMC7862700, “An all-to-all approach to the identification of sequence-specific readers for epigenetic DNA modifications on cytosine”.

Experiment in all cases: DAPPL (digital affinity profiling via proximity ligation, sequencing); 10 mM Tris-HCl pH 7.5, 50 mM NaCl, 1 mM DTT, 4% glycerol, room temperature, 30 min; GST-TFs on glutathione beads, 16-mer random dsDNA library, 0.1% formaldehyde crosslink after washing; high values mean tight binding
The target in assay [1] is T1, ETV2 (Homo sapiens, UniProt O00321 1-342).
T1 sequence: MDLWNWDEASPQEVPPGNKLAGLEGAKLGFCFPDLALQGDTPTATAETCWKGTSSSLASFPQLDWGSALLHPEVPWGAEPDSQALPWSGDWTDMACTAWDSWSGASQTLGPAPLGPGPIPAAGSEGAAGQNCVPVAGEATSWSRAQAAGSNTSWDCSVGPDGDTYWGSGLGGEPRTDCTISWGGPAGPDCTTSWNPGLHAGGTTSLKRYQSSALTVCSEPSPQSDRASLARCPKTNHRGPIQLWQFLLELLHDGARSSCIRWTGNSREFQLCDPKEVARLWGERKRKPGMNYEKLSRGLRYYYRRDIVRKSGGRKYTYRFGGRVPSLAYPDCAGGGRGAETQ
The note with it: protein: recombinant; tags: N-terminal GST; dsDNA, one strand shown. A digest of the protocol: (§1)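 The binding signal reported is, for every hexamer, its read frequency for a factor over its read frequency for the tag-only sample. Reads came from pools of yeast-expressed, GST-fused human transcription factors on glutathione beads, barcoded with DNA and mixed with that sample, which were incubated with 200 nmole of a random double-stranded 16-mer DNA library in Tris/NaCl/DTT/glycerol buffer at room temperature for 30 min. After washing, the pools were crosslinked with 0.1% formaldehyde, proximity-ligated with BsaI/T4 ligase for 1 h at 37 °C, PCR-amplified and sequenced on an Illumina NextSeq500.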

The target in assay [2] is SPI1 (Homo sapiens, UniProt P17947 1-270). The note with it: protein: recombinant; tags: N-terminal GST; dsDNA, one strand shown. A digest of the protocol:
as §1

Assay [3] concerns the target T2, FEV (Homo sapiens, UniProt Q99581 1-238).
T2 sequence: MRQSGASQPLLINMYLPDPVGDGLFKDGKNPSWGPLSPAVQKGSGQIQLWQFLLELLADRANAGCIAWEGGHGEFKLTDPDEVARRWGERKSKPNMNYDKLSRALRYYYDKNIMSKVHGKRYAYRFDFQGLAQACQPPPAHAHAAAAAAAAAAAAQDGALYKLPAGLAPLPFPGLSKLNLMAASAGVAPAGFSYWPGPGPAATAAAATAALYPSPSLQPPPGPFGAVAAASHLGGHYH
The note with it: protein: recombinant; tags: N-terminal GST; dsDNA, one strand shown. A digest of the protocol: as §1

The target in assay [4] is T3, ELF5 (Homo sapiens, UniProt Q9UKW6-2 1-255).
T3 sequence: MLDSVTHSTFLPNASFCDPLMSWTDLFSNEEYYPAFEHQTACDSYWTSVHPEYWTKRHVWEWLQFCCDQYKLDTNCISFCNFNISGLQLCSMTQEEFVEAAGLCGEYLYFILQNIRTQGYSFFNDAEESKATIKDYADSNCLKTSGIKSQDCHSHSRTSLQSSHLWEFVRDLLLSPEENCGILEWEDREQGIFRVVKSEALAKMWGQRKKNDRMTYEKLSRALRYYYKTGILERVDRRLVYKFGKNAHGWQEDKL
The note with it: protein: recombinant; tags: N-terminal GST; dsDNA, one strand shown. A digest of the protocol: as §1

Assay [5] has as its target HSF1 (Homo sapiens, UniProt Q00613 1-529). The note with it: protein: recombinant; tags: N-terminal GST; chain copies: 3; dsDNA, one strand shown. In outline: as §1
Assay [6] concerns the target CRX (Homo sapiens, UniProt O43186 1-299). The note with it: protein: recombinant; tags: N-terminal GST; dsDNA, one strand shown. A digest of the protocol: as §1

Sequence of HSF1 (Q00613 whole entry): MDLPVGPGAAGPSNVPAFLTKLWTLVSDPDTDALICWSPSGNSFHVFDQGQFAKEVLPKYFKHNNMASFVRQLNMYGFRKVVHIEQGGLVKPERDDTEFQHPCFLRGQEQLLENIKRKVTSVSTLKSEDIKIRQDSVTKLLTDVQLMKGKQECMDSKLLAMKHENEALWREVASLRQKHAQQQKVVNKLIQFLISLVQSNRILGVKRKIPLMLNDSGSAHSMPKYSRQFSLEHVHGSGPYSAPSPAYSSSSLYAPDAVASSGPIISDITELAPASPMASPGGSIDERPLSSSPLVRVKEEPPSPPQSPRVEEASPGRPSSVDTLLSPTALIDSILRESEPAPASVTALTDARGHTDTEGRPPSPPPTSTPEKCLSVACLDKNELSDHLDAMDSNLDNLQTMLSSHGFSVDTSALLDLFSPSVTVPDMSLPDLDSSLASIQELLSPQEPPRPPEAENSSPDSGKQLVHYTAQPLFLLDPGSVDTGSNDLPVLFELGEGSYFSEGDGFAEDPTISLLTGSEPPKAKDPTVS
Sequence of CRX (O43186 whole entry): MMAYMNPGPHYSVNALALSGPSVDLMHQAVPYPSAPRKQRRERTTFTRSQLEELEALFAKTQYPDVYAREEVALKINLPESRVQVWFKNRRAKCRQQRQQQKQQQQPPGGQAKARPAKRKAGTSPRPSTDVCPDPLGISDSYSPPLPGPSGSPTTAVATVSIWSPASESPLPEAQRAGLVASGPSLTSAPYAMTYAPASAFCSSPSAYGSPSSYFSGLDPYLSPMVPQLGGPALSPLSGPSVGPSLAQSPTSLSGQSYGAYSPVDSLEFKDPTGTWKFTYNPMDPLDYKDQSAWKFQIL

On to CGCGCG, for which the binding signal in assay [1] is 1.05 fold enrichment (6-mer frequency, TF over GST control).
As to AGTGCA, the binding signal in assay [2] is 1.47 fold enrichment (6-mer frequency, TF over GST control); in assay [3] it was 1.15 fold enrichment (6-mer frequency, TF over GST control); in assay [1], 1.04 fold enrichment (6-mer frequency, TF over GST control); in assay [4], 1.1 fold enrichment (6-mer frequency, TF over GST control).
Turning to GAACTG, the binding signal in assay [2] was 1.2 fold enrichment (6-mer frequency, TF over GST control); in assay [1], 1.02 fold enrichment (6-mer frequency, TF over GST control); in assay [4] it was 1.01 fold enrichment (6-mer frequency, TF over GST control).
For TGGAAC, the binding signal in assay [3] was 1.02 fold enrichment (6-mer frequency, TF over GST control); in assay [5], 1.86 fold enrichment (6-mer frequency, TF over GST control).
Regarding CAATGT, the binding signal in assay [3] was 1 fold enrichment (6-mer frequency, TF over GST control).
GCTAGA: the binding signal in assay [5] is 1.96 fold enrichment (6-mer frequency, TF over GST control); in assay [6], 1.15 fold enrichment (6-mer frequency, TF over GST control).
In the case of CATAAG, the binding signal in assay [5] was 1.13 fold enrichment (6-mer frequency, TF over GST control); in assay [6], 1.42 fold enrichment (6-mer frequency, TF over GST control).
Take ACTCAG: the binding signal in assay [3] is 1.02 fold enrichment (6-mer frequency, TF over GST control); in assay [1], 1.09 fold enrichment (6-mer frequency, TF over GST control).
For the sequence CGCGCC, the binding signal in assay [3] is 1.08 fold enrichment (6-mer frequency, TF over GST control); in assay [4], 1.03 fold enrichment (6-mer frequency, TF over GST control).
In the case of GCAATC, the binding signal is 1.02 fold enrichment (6-mer frequency, TF over GST control) in assay [2]; 1.05 fold enrichment (6-mer frequency, TF over GST control) in assay [3]; 1.01 fold enrichment (6-mer frequency, TF over GST control) in assay [5]; 1.05 fold enrichment (6-mer frequency, TF over GST control) in assay [1]; 1 fold enrichment (6-mer frequency, TF over GST control) in assay [6].
Regarding GGGGCT, the binding signal in assay [6] is 1.11 fold enrichment (6-mer frequency, TF over GST control).
As for TGGGTG, the binding signal in assay [2] was 1 fold enrichment (6-mer frequency, TF over GST control); in assay [4], 1.04 fold enrichment (6-mer frequency, TF over GST control).
Take AGCTCG: the binding signal in assay [3] was 1.03 fold enrichment (6-mer frequency, TF over GST control); in assay [5], 1.02 fold enrichment (6-mer frequency, TF over GST control); in assay [1], 1 fold enrichment (6-mer frequency, TF over GST control).
Consider ACTGGT, for which the binding signal in assay [2] is 1.1 fold enrichment (6-mer frequency, TF over GST control); in assay [1] it was 1.08 fold enrichment (6-mer frequency, TF over GST control); in assay [4], 1.03 fold enrichment (6-mer frequency, TF over GST control).
Regarding CACAGC, the binding signal in assay [3] is 1.03 fold enrichment (6-mer frequency, TF over GST control); in assay [1] it was 1.05 fold enrichment (6-mer frequency, TF over GST control).
As for ACGCTC, the binding signal in assay [1] is 1.02 fold enrichment (6-mer frequency, TF over GST control).
GCCCCG: the binding signal is 1.08 fold enrichment (6-mer frequency, TF over GST control) in assay [2]; 1.12 fold enrichment (6-mer frequency, TF over GST control) in assay [3]; 1.06 fold enrichment (6-mer frequency, TF over GST control) in assay [1].
As for CAAACA, the binding signal in assay [2] is 1.14 fold enrichment (6-mer frequency, TF over GST control); in assay [3] it was 1.1 fold enrichment (6-mer frequency, TF over GST control); in assay [1], 1.13 fold enrichment (6-mer frequency, TF over GST control); in assay [4] it was 1.11 fold enrichment (6-mer frequency, TF over GST control).
With GTACTG, the binding signal in assay [2] was 1.04 fold enrichment (6-mer frequency, TF over GST control).
TGTTGT: the binding signal in assay [2] is 1.1 fold enrichment (6-mer frequency, TF over GST control); in assay [3], 1.11 fold enrichment (6-mer frequency, TF over GST control); in assay [4], 1.05 fold enrichment (6-mer frequency, TF over GST control).
Take TGCAGC: the binding signal was 1.02 fold enrichment (6-mer frequency, TF over GST control) in assay [2]; 1.08 fold enrichment (6-mer frequency, TF over GST control) in assay [3]; 1.12 fold enrichment (6-mer frequency, TF over GST control) in assay [1].
On to AGCACA, for which the binding signal in assay [2] is 1.06 fold enrichment (6-mer frequency, TF over GST control); in assay [3], 1.12 fold enrichment (6-mer frequency, TF over GST control); in assay [1] it was 1.12 fold enrichment (6-mer frequency, TF over GST control); in assay [4] it was 1.05 fold enrichment (6-mer frequency, TF over GST control).
Turning to GTGCAT, the binding signal in assay [2] is 1.15 fold enrichment (6-mer frequency, TF over GST control); in assay [3] it was 1.06 fold enrichment (6-mer frequency, TF over GST control); in assay [1], 1.02 fold enrichment (6-mer frequency, TF over GST control); in assay [4] it was 1.02 fold enrichment (6-mer frequency, TF over GST control).
As to ACACGG, the binding signal in assay [4] was 1.15 fold enrichment (6-mer frequency, TF over GST control).
As to AGTAAA, the binding signal in assay [2] was 1.22 fold enrichment (6-mer frequency, TF over GST control); in assay [5] it was 1.09 fold enrichment (6-mer frequency, TF over GST control); in assay [4] it was 1.06 fold enrichment (6-mer frequency, TF over GST control).
For the sequence GCGAAA, the binding signal in assay [2] is 1.02 fold enrichment (6-mer frequency, TF over GST control); in assay [5] it was 1.26 fold enrichment (6-mer frequency, TF over GST control).
For GAAGCC, the binding signal in assay [3] was 1.05 fold enrichment (6-mer frequency, TF over GST control); in assay [1] it was 1.04 fold enrichment (6-mer frequency, TF over GST control); in assay [4], 1.07 fold enrichment (6-mer frequency, TF over GST control).
For GTACGA, the binding signal in assay [2] is 1.05 fold enrichment (6-mer frequency, TF over GST control); in assay [3], 1.01 fold enrichment (6-mer frequency, TF over GST control); in assay [1] it was 1.07 fold enrichment (6-mer frequency, TF over GST control); in assay [4], 1.03 fold enrichment (6-mer frequency, TF over GST control).
Consider GTCTAT, for which the binding signal was 1.03 fold enrichment (6-mer frequency, TF over GST control) in assay [2]; 1 fold enrichment (6-mer frequency, TF over GST control) in assay [1]; 1.08 fold enrichment (6-mer frequency, TF over GST control) in assay [4].
For the sequence CGCCCA, the binding signal in assay [3] is 1.02 fold enrichment (6-mer frequency, TF over GST control).
For AGTCCC, the binding signal was 1.26 fold enrichment (6-mer frequency, TF over GST control) in assay [2]; 1.09 fold enrichment (6-mer frequency, TF over GST control) in assay [3]; 1.06 fold enrichment (6-mer frequency, TF over GST control) in assay [4].
As for GGATAC, the binding signal in assay [1] was 1.01 fold enrichment (6-mer frequency, TF over GST control); in assay [4] it was 1.02 fold enrichment (6-mer frequency, TF over GST control).
Turning to GTCCGG, the binding signal is 1.15 fold enrichment (6-mer frequency, TF over GST control) in assay [3] and 1.06 fold enrichment (6-mer frequency, TF over GST control) in assay [4].
For GTGCCC, the binding signal in assay [2] was 1.07 fold enrichment (6-mer frequency, TF over GST control); in assay [3] it was 1 fold enrichment (6-mer frequency, TF over GST control).
On to AGTCCT, for which the binding signal in assay [2] is 1.2 fold enrichment (6-mer frequency, TF over GST control); in assay [1], 1.02 fold enrichment (6-mer frequency, TF over GST control); in assay [4] it was 1.17 fold enrichment (6-mer frequency, TF over GST control).
On to AACGCA, for which the binding signal in assay [2] was 1.06 fold enrichment (6-mer frequency, TF over GST control); in assay [3] it was 1.11 fold enrichment (6-mer frequency, TF over GST control); in assay [1], 1.1 fold enrichment (6-mer frequency, TF over GST control); in assay [4], 1.04 fold enrichment (6-mer frequency, TF over GST control).
